The list is not random: actives were taken first. Their share in the collection is about 22%.
Shiga toxin inh – A qHTS for Small Molecule Inhibitors of Shiga Toxin; Vero cells, Shiga toxin protein synthesis inhibition reporter; inhibition, % at 38.7 µM; 9.2% of 290,000 active; AID 2315, 2010; in the data active = inhibition mostly above about 28%, no sharp cut-off; inactive = mostly below about 43%; note: 0% is about no effect
Pf growth 96h – Primary qHTS for delayed death inhibitors of the malarial parasite plastid, 96 hour incubation. P. falciparum luciferase reporter growth, 96 h. Potency, µM (highest dose often 28.7 µM), for inactives: at the top dose activity change, negative = inhibition, most hits filed as inhibitors. 6.9% of 320,000 active; note: potency is the fitted concentration of half-maximal effect; % is set by controls: 0 for no effect and ±100 for the full control effect
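Compounds incubated with erythrocytes infected by luciferase-expressing P. falciparum (2% hematocrit, 0.05% parasitemia final) for 96 hours, 37 C in 5% CO2. Growth inhibition scored as decreased luciferase luminescence.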
Pf growth 48h – Primary qHTS for delayed death inhibitors of the malarial parasite plastid, 48 hour incubation. P. falciparum luciferase growth in erythrocytes, 48 h. Potency, µM (series often up to 28.7 µM), for the others: at the top dose activity change, negative = inhibition, actives largely listed as inhibitors. 5.9% of 310,000 active; note: potency is the fitted concentration of half-maximal effect; % is set by controls: 0 for no effect and ±100 for the full control effect
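In quantitative HTS format, infected erythrocytes bearing luciferase-reporter parasites were treated for a single generation at 37 C. Luminescence after adding detection reagent served as the growth measure.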
CHX counter – Cycloheximide Counterscreen for Small Molecule Inhibitors of Shiga Toxin. max response, %. cell reporter, cycloheximide protein synthesis inhibition counterscreen. 12% of 300,000 active; in the data active = max response mostly above about 13%, no sharp cut-off; inactive = mostly below about 14%; note: read at 38.3 µM for the half of the compounds with a filed dose; 0% is about no effect
LmPK inhibitor – qHTS Assay for Inhibitors of Leishmania Mexicana Pyruvate Kinase (LmPK); purified LmPK, Kinase-Glo ATP luminescence, 1 h; 0.37% of 290,000 active; Q27686; Potency, µM (highest dose often 57.5 µM), for inactives: at the highest dose activity change, negative = inhibition, actives largely listed as inhibitors; AID 1721, 2009; note: potency is the fitted concentration of half-maximal effect; % is set by controls: 0 for no effect and ±100 for the full control effect
Target sequence (Q27686 whole entry, looked up): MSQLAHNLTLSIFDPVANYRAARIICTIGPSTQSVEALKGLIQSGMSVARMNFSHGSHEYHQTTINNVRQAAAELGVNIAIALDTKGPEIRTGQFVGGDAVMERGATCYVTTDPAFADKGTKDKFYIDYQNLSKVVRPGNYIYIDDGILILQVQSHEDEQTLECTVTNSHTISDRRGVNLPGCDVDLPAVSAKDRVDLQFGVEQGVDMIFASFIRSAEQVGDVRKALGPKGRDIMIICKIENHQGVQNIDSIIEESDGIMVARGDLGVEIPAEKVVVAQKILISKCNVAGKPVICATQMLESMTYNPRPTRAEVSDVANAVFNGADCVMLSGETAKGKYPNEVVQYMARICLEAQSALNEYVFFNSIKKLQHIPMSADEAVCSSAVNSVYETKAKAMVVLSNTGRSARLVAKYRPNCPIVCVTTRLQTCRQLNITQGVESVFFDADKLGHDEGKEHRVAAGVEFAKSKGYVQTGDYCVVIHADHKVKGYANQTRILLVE
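Purified LmPK (0.1 nM) with 0.5 mM PEP and 0.1 mM ADP in imidazole buffer pH 7.2 with MgCl2/KCl, 1 h at room temperature. ATP formed was read by luciferase luminescence and normalized to no-enzyme and uninhibited controls.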
* hit, by the source's call; i = inactive; ? = inconclusive; · = no result shown; [ ] = another dose, or the depositor's remark. Unless noted, calls come from the whole dose curve; as a rule, active = well fitted inhibition curve with a large enough effect; inconclusive = small, poorly fitted or top-dose-only effect, or another doubt; inactive = no such curve, though single readings can be large or run the other way.

SMILES	Shiga toxin inh	Pf growth 96h	Pf growth 48h	CHX counter	LmPK inhibitor
COc1ccc(N2CC(C(=O)N(CC(C)C)c3c(N)n(Cc4ccccc4)c(=O)[nH]c3=O)CC2=O)c(OC)c1 (centres undefined)	·	5.9%	-3.0%	·	·
O=C(NCc1ccccc1Cl)C1CCC(=O)N1Cc1ccc(F)cc1 (centres undefined)	-1.6	14.5%	33.8%	1.1	0.0%
Cc1c(C(=O)NC2CCCCC2)oc2ccc(F)cc12	113.5*	84.2%	50.4%	50.9*	-0.3%
CCOC(=O)c1nnc(-c2ccccc2)o1	-4.3	11.2%	5.0%	-2.5	-12.9%
COc1ccccc1Nc1ncc(-c2cccs2)s1	107.9*	i	168.3%	40.2*	-11.1%
Cc1cc(C)n2nc(C(=O)Nc3ccc4c(c3)OCO4)cc2n1	70.1*	126.7%	·	34.0*	-9.0%
Cc1cccnc1NC(=O)c1ccc(Cl)c(S(=O)(=O)N2CCCCC2)c1	·	?	-23.9%	·	·
Cc1sc2ncnc(N3CCC(C(=O)Nc4nnc(CC(C)C)s4)CC3)c2c1C	·	-8.4%	?	·	·
CCN1CCN(CCCNC(=O)c2ccc(NC(=O)C3=C(C)OCCS3)cc2)CC1	-4.1	?	11.7%	-8.2	-12.4%
COc1ccc2ccn(S(=O)(=O)c3ccccc3)c2c1	·	-9.9%	-0.6%	-0.3	4.6%
COc1ccc2oc(C(=O)NC3CCCCC3)c(C)c2c1	113.8*	-24.2%	40.7%	47.2*	1.4%
C=CCSc1nncn1/N=C/c1ccc(OC)cc1	76.5*	171.3%	147.6%	37.2*	-2.8%
COC(=O)N1N=C(c2ccc(Br)cc2)CC1(O)C(F)(F)F (centres undefined)	40.1*	8.6%	104.1%	47.3*	-6.2%
O=C1c2ccccc2C(=O)N1CCCC(=O)N1CCc2ccccc21	-4.4	40.5%	·	10.1	7.2%
Cc1ccccc1OCC(=O)Nc1nnc(-c2ccco2)s1	-5.1	49.0%	8.0%	1.3	1.9%
COc1ccc(/C=N/NC(=O)CN2CCCC2)cc1	1.1	?	2.4%	8.5	-0.3%
Cc1ccc(NS(=O)(=O)c2ccc3c(c2)NC(=O)C(C)C(=O)N3)c(Cl)c1 (centres undefined)	-7.0	10.0%	6.8%	-3.3	0.7%
O=C(O)COCC(=O)Nc1ccc2c(c1)ncn2CCc1ccccc1	-6.1	21.0%	-10.5%[0.00184 µM]	-3.4	2.4%
Cc1ccc(NC(=O)CC2Nc3ccccc3NC2=O)cc1Cl (centres undefined)	107.8*	124.7%	?	28.2*	-2.5%
CC(=O)C(Cc1ccccc1)NC(=O)COC(=O)CCN1C(=O)C2CC=CCC2C1=O (centres undefined)	·	62.3%	31.7%	·	·
COc1ccccc1N(CC(O)COc1c(C)cc(C)cc1C)S(=O)(=O)c1ccccc1 (centres undefined)	-9.3	13.1µM*	11.7µM*	-3.2	-0.7%
COc1cc(/C=C/c2ccc3cccc(O)c3n2)ccc1O	67.5*	?	-60.5%	54.9*	4.5%
COc1cccc(C=Nc2cccnc2)c1O	8.4	23.3%	3.9%	-1.9	-29.7%
CC(=O)Nc1ccc(-c2csc(Nc3ccc(Cl)cn3)n2)cc1	22.8	2.4%	10.6%	38.4*	-4.5%
CCOc1ccc(C(=O)NC2CC(=O)N(c3ccc4c(c3)OCCO4)C2)cc1 (centres undefined)	·	13.8%	?	·	·
COC(=O)[C@]1(CC(C)C)N[C@H](c2ccc(-c3ccc(Cl)c(Cl)c3)cc2)[C@@H]2C(=O)N(C)C(=O)[C@@H]21	·	4.65µM*	7.38µM*	·	·
CCCCNC(=O)C(CC)Sc1nc2sc(C(=O)OC)c(C)c2c(=O)n1N (centres undefined)	-6.7	73.3%	?	-2.2	-3.6%
Cc1ccnc(NC(=O)Nc2cccc(F)c2)c1	73.2*	7.38µM*	222.5%	41.1*	?

Assay outcomes deposited in PubChem BioAssay by National Center for Advancing Translational Sciences (NCATS).
